# Laboratory results: the supplement of paper PMC6992640
# Legend:
# Assay in all cases: cell viability of combination (% of vehicle); higher = less cytotoxic
# Details in all cases: 1 µM; 72 h; partner dose: 10 nM
# HCI01 [1] = tested on: HCI01 (cells of a triple-negative basal-like breast cancer xenograft)
# Description: (§1)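 PDX cells were treated for 72 h with each drug at 1 µM plus afatinib (10 nM; 1 µM for WHIM30). Luciferase viability is expressed as percent of vehicle.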
# UCD52 [2] = tested on: UCD52 (cells of a triple-negative basal-like breast cancer xenograft)
# Description: as §1
# WHIM2 = tested on: WHIM2 (cells of a triple-negative basal-like breast cancer xenograft)
# Description: as §1
# HCI01 [3] = tested on: HCI01; remark: listed apart in the source
# Description: (§2)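 PDX cells were treated for 72 h with each drug at 1 µM plus carfilzomib (10 nM; 100 nM for WHIM2). Luciferase viability is expressed as percent of vehicle.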
# UCD52 [4] = tested on: UCD52; remark: listed apart in the source
# Description: as §2
# WHIM30 = tested on: WHIM30 (cells of a triple-negative basal-like breast cancer xenograft)
# Description: as §2
smiles,measurement,setting,value
CC(C)(C)Cn1c(N)nc2ccc(-c3[nH]c(C(C)(C)C)nc3-c3ccc(F)cc3)nc21.CS(=O)(=O)O.CS(=O)(=O)O + CN(C)C/C=C/C(=O)Nc1cc2c(Nc3ccc(F)c(Cl)c3)ncnc2cc1O[C@H]1CCOC1 [Afatinib],cell viability of combination,HCI01 [1],35.9
same,cell viability of combination,UCD52 [2],30.3
same,cell viability of combination,WHIM2,35.4
COCCOC(=O)C1=C(C)NC(C)=C(C(=O)OCC=Cc2ccccc2)C1c1cccc([N+](=O)[O-])c1 (stereo not given) [Cilnidipine] + CN(C)C/C=C/C(=O)Nc1cc2c(Nc3ccc(F)c(Cl)c3)ncnc2cc1O[C@H]1CCOC1 [Afatinib],cell viability of combination,HCI01 [1],48.9
same,cell viability of combination,UCD52 [2],70.6
same,cell viability of combination,WHIM2,40.4
CN1CCCC1CCOC(C)(c1ccccc1)c1ccc(Cl)cc1.O=C(O)C=CC(=O)O (stereo not given) [Clemastine Fumarate] + CC(C)C[C@H](NC(=O)[C@H](CCc1ccccc1)NC(=O)CN1CCOCC1)C(=O)N[C@@H](Cc1ccccc1)C(=O)N[C@@H](CC(C)C)C(=O)[C@@]1(C)CO1 [Carfilzomib],cell viability of combination,HCI01 [3],77.2
same,cell viability of combination,UCD52 [4],61.1
same,cell viability of combination,WHIM30,15.5
C=C1C(=CC=C2CCCC3(C)C2CCC3C(C)C=CC(C)C(C)C)CC(O)CC1O (stereo not given) [Doxercalciferol] + CC(C)C[C@H](NC(=O)[C@H](CCc1ccccc1)NC(=O)CN1CCOCC1)C(=O)N[C@@H](Cc1ccccc1)C(=O)N[C@@H](CC(C)C)C(=O)[C@@]1(C)CO1 [Carfilzomib],cell viability of combination,HCI01 [3],67
same,cell viability of combination,UCD52 [4],44
same,cell viability of combination,WHIM30,17
CC(NCCCc1cccc(C(F)(F)F)c1)c1cccc2ccccc12 (stereo not given) [Cinacalcet] + CC(C)C[C@H](NC(=O)[C@H](CCc1ccccc1)NC(=O)CN1CCOCC1)C(=O)N[C@@H](Cc1ccccc1)C(=O)N[C@@H](CC(C)C)C(=O)[C@@]1(C)CO1 [Carfilzomib],cell viability of combination,HCI01 [3],82.4
same,cell viability of combination,UCD52 [4],56.1
same,cell viability of combination,WHIM30,19.5
C[C@H]1O[C@@H](O[C@H]2[C@@H](O)C[C@H](O[C@H]3[C@@H](O)C[C@H](O[C@H]4CC[C@@]5(C)[C@H](CC[C@@H]6[C@@H]5C[C@@H](O)[C@]5(C)[C@@H](C7=CC(=O)OC7)CC[C@]65O)C4)O[C@@H]3C)O[C@@H]2C)C[C@H](O)[C@@H]1O [Digoxin] + CC(C)C[C@H](NC(=O)[C@H](CCc1ccccc1)NC(=O)CN1CCOCC1)C(=O)N[C@@H](Cc1ccccc1)C(=O)N[C@@H](CC(C)C)C(=O)[C@@]1(C)CO1 [Carfilzomib],cell viability of combination,HCI01 [3],40.7
same,cell viability of combination,UCD52 [4],16.9
same,cell viability of combination,WHIM30,4.55
CCCCCCCCc1ccc(CCC(N)(CO)CO)cc1.Cl [Fingolimod (FTY720)] + CC(C)C[C@H](NC(=O)[C@H](CCc1ccccc1)NC(=O)CN1CCOCC1)C(=O)N[C@@H](Cc1ccccc1)C(=O)N[C@@H](CC(C)C)C(=O)[C@@]1(C)CO1 [Carfilzomib],cell viability of combination,HCI01 [3],77.3
same,cell viability of combination,UCD52 [4],61.5
same,cell viability of combination,WHIM30,16.7
CC1(COc2ccc3c(c2)ncn3-c2ccc3cccc(N4CCC(N)CC4)c3n2)COC1 + CN(C)C/C=C/C(=O)Nc1cc2c(Nc3ccc(F)c(Cl)c3)ncnc2cc1O[C@H]1CCOC1 [Afatinib],cell viability of combination,HCI01 [1],56.3
CO[C@H]1C[C@@H]2CC[C@@H](C)[C@@](O)(O2)C(=O)C(=O)N2CCCC[C@H]2C(=O)O[C@H]([C@H](C)C[C@@H]2CC[C@@H](OC(=O)C(C)(CO)CO)[C@H](OC)C2)CC(=O)[C@H](C)/C=C(\C)[C@@H](O)[C@@H](OC)C(=O)[C@H](C)C[C@H](C)/C=C/C=C/C=C/1C [Temsirolimus] + CC(C)C[C@H](NC(=O)[C@H](CCc1ccccc1)NC(=O)CN1CCOCC1)C(=O)N[C@@H](Cc1ccccc1)C(=O)N[C@@H](CC(C)C)C(=O)[C@@]1(C)CO1 [Carfilzomib],cell viability of combination,HCI01 [3],72.4
same,cell viability of combination,UCD52 [4],49.5
same,cell viability of combination,WHIM30,23.9
COC(=O)NC(C(=O)N1CCCC1c1ncc(-c2ccc(-c3ccc(-c4cnc(C5CCCN5C(=O)C(NC(=O)OC)C(C)C)[nH]4)cc3)cc2)[nH]1)C(C)C (stereo not given) + CC(C)C[C@H](NC(=O)[C@H](CCc1ccccc1)NC(=O)CN1CCOCC1)C(=O)N[C@@H](Cc1ccccc1)C(=O)N[C@@H](CC(C)C)C(=O)[C@@]1(C)CO1 [Carfilzomib],cell viability of combination,HCI01 [3],70.8
same,cell viability of combination,UCD52 [4],60.4
same,cell viability of combination,WHIM30,25.3
COc1cccc2c1C(=O)c1c(O)c3c(c(O)c1C2=O)CC(O)(C(=O)CO)CC3OC1CC(N)C(O)C(C)O1 (stereo not given) [Doxorubicin] + CC(C)C[C@H](NC(=O)[C@H](CCc1ccccc1)NC(=O)CN1CCOCC1)C(=O)N[C@@H](Cc1ccccc1)C(=O)N[C@@H](CC(C)C)C(=O)[C@@]1(C)CO1 [Carfilzomib],cell viability of combination,HCI01 [3],55.4
same,cell viability of combination,UCD52 [4],28.3
same,cell viability of combination,WHIM30,8.32
CN1CCN(c2ccc(C(=O)/N=c3\[nH][nH]c4ccc(Cc5cc(F)cc(F)c5)cc34)c(NC3CCOCC3)c2)CC1 [Entrectinib] + CC(C)C[C@H](NC(=O)[C@H](CCc1ccccc1)NC(=O)CN1CCOCC1)C(=O)N[C@@H](Cc1ccccc1)C(=O)N[C@@H](CC(C)C)C(=O)[C@@]1(C)CO1 [Carfilzomib],cell viability of combination,HCI01 [3],90.7
same,cell viability of combination,UCD52 [4],45
same,cell viability of combination,WHIM30,10.1
CCN(CC)CCCC(C)Nc1ccnc2cc(Cl)ccc12.O=P(O)(O)O.O=P(O)(O)O (stereo not given) [Chloroquine diphosphate] + CC(C)C[C@H](NC(=O)[C@H](CCc1ccccc1)NC(=O)CN1CCOCC1)C(=O)N[C@@H](Cc1ccccc1)C(=O)N[C@@H](CC(C)C)C(=O)[C@@]1(C)CO1 [Carfilzomib],cell viability of combination,HCI01 [3],64
same,cell viability of combination,UCD52 [4],52.9
same,cell viability of combination,WHIM30,13.5
CC(C)CC(NC(=O)C(NC(=O)c1cccc(-c2ccccc2)n1)C(C)O)B(O)O (stereo not given) + CC(C)C[C@H](NC(=O)[C@H](CCc1ccccc1)NC(=O)CN1CCOCC1)C(=O)N[C@@H](Cc1ccccc1)C(=O)N[C@@H](CC(C)C)C(=O)[C@@]1(C)CO1 [Carfilzomib],cell viability of combination,HCI01 [3],42.4
same,cell viability of combination,UCD52 [4],20.1
same,cell viability of combination,WHIM30,8.71
CC(C)C1=CC(=C2NNC(=O)N2c2ccc3c(ccn3C)c2)C(=O)C=C1O [Ganetespib (STA-9090)] + CN(C)C/C=C/C(=O)Nc1cc2c(Nc3ccc(F)c(Cl)c3)ncnc2cc1O[C@H]1CCOC1 [Afatinib],cell viability of combination,HCI01 [1],49.1
same,cell viability of combination,UCD52 [2],30.9
same,cell viability of combination,WHIM2,29.1
CCc1cnn2c(NCc3ccc[n+]([O-])c3)cc(N3CCCCC3CCO)nc12 (stereo not given) + CC(C)C[C@H](NC(=O)[C@H](CCc1ccccc1)NC(=O)CN1CCOCC1)C(=O)N[C@@H](Cc1ccccc1)C(=O)N[C@@H](CC(C)C)C(=O)[C@@]1(C)CO1 [Carfilzomib],cell viability of combination,HCI01 [3],33.6
same,cell viability of combination,UCD52 [4],23.7
same,cell viability of combination,WHIM30,7.14
C=C1C(=CC=C2CCCC3(C)C2CCC3C(C)CCCC(C)(C)O)CC(O)CC1O (stereo not given) [Calcitriol] + CC(C)C[C@H](NC(=O)[C@H](CCc1ccccc1)NC(=O)CN1CCOCC1)C(=O)N[C@@H](Cc1ccccc1)C(=O)N[C@@H](CC(C)C)C(=O)[C@@]1(C)CO1 [Carfilzomib],cell viability of combination,HCI01 [3],53.8
same,cell viability of combination,UCD52 [4],38.4
same,cell viability of combination,WHIM30,19.1
CN(C)c1ccc(O)c2c1CC1CC3C(N(C)C)C(=O)C(C(N)=O)=C(O)C3(O)C(=O)C1=C2O.Cl (stereo not given) [Minocycline HCl] + CC(C)C[C@H](NC(=O)[C@H](CCc1ccccc1)NC(=O)CN1CCOCC1)C(=O)N[C@@H](Cc1ccccc1)C(=O)N[C@@H](CC(C)C)C(=O)[C@@]1(C)CO1 [Carfilzomib],cell viability of combination,HCI01 [3],83.9
same,cell viability of combination,UCD52 [4],65.9
same,cell viability of combination,WHIM30,26.4
CN1CCN(CCOc2cc(OC3CCOCC3)c3c(Nc4c(Cl)ccc5c4OCO5)ncnc3c2)CC1 [Saracatinib (AZD0530)] + CC(C)C[C@H](NC(=O)[C@H](CCc1ccccc1)NC(=O)CN1CCOCC1)C(=O)N[C@@H](Cc1ccccc1)C(=O)N[C@@H](CC(C)C)C(=O)[C@@]1(C)CO1 [Carfilzomib],cell viability of combination,HCI01 [3],66.1
same,cell viability of combination,UCD52 [4],39.3
same,cell viability of combination,WHIM30,21.1
COc1cc2ncnc(Nc3ccc(F)c(Cl)c3)c2cc1NC(=O)C=CCN1CCCCC1 + CC(C)C[C@H](NC(=O)[C@H](CCc1ccccc1)NC(=O)CN1CCOCC1)C(=O)N[C@@H](Cc1ccccc1)C(=O)N[C@@H](CC(C)C)C(=O)[C@@]1(C)CO1 [Carfilzomib],cell viability of combination,HCI01 [3],68.1
same,cell viability of combination,UCD52 [4],34.1
same,cell viability of combination,WHIM30,14.6
C=CC(=O)Nc1cc(Nc2nccc(-c3cn(C)c4ccccc34)n2)c(OC)cc1N(C)CCN(C)C + CC(C)C[C@H](NC(=O)[C@H](CCc1ccccc1)NC(=O)CN1CCOCC1)C(=O)N[C@@H](Cc1ccccc1)C(=O)N[C@@H](CC(C)C)C(=O)[C@@]1(C)CO1 [Carfilzomib],cell viability of combination,HCI01 [3],59.8
same,cell viability of combination,UCD52 [4],53.7
same,cell viability of combination,WHIM30,17.5
COc1ccccc1OCCNCC(O)COc1cccc2[nH]c3ccccc3c12 (stereo not given) [Carvedilol] + CC(C)C[C@H](NC(=O)[C@H](CCc1ccccc1)NC(=O)CN1CCOCC1)C(=O)N[C@@H](Cc1ccccc1)C(=O)N[C@@H](CC(C)C)C(=O)[C@@]1(C)CO1 [Carfilzomib],cell viability of combination,HCI01 [3],76.8
same,cell viability of combination,UCD52 [4],61.4
same,cell viability of combination,WHIM30,20.7
COc1ccc2c(O[C@H]3CC4C(=O)N(C)CCCC/C=C\[C@H]5C[C@@]5(C(=O)NS(=O)(=O)C5CC5)NC(=O)[C@@H]4C3)cc(-c3nc(C(C)C)cs3)nc2c1C (stereo not given in full) [Simeprevir] + CC(C)C[C@H](NC(=O)[C@H](CCc1ccccc1)NC(=O)CN1CCOCC1)C(=O)N[C@@H](Cc1ccccc1)C(=O)N[C@@H](CC(C)C)C(=O)[C@@]1(C)CO1 [Carfilzomib],cell viability of combination,HCI01 [3],82.7
same,cell viability of combination,UCD52 [4],62.5
same,cell viability of combination,WHIM30,22.1
C=C1C(=CC=C2CCCC3(C)C2CCC3C(C)CCCC(C)(C)O)CC(O)CC1O (stereo not given) [Calcitriol] + CN(C)C/C=C/C(=O)Nc1cc2c(Nc3ccc(F)c(Cl)c3)ncnc2cc1O[C@H]1CCOC1 [Afatinib],cell viability of combination,HCI01 [1],42.1
same,cell viability of combination,UCD52 [2],43.3
same,cell viability of combination,WHIM2,31.2
